Measurements published in PubChem BioAssay AID1508621 (National Center for Advancing Translational Sciences (NCATS), 2021).
Records with an inconclusive call do not appear. Active and inactive are the calls of the source. The call rests on the fitted dose curve; in most records, active means well fitted inhibition curve with a large enough effect; inconclusive means small, poorly fitted or top-dose-only effect; inactive means no such curve, though single readings can be large or run the other way.

Experiment: Confirmatory qHTS for Identification of Small Molecule Inhibitors of Huntingtin Promoter Activity; further: nearly all actives have a fitted effect of over 65% in size;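 on activity change, negative = inhibition: 0% = vehicle control and -100% = zero luminescence signal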
Conditions: HEK293 HTT promoter firefly luciferase reporter, 24 h; series mostly up to 57.5 µM; activity change, negative = inhibition: at the top concentration
Outline: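 2,500 luciferase reporter HEK293 cells/well; 24 h culture; cpds up to 57.5 uM final, PTC124 50 uM ctrl; 24 h, 37C; Dual-Glo FLuc reagent, 10 min RT; lum. Norm.: vehicle 0%, zero RLU -100%.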
Potency means the concentration at half of the fitted maximal effect.

Activity change, negative = inhibition, inactive:
O=C(CCCCCCNC(=O)c1cnc(N(c2ccccc2)c2ccccc2)nc1)NO 440%
Cc1ccc(S(=O)(=O)n2nc(-c3ccco3)nc2NCc2ccccc2Cl)cc1 22.1%
O=C(NCCC1=CCCCC1)c1ccc2c(c1)N(Cc1cccc(Cl)c1)C(=O)c1ccccc1S2(=O)=O -7.04%
CCS(=O)(=O)N1CC(CC#N)(n2cc(-c3ncnc4[nH]ccc34)cn2)C1 76.1%
O=C(Nc1cccc(C(=O)N2CCN(c3ccc(Cl)cc3)CC2)c1)c1nsc2ccccc12 -35.8%
N#CC[C@H](C1CCCC1)n1cc(-c2ncnc3[nH]ccc23)cn1 4.44%
O=C(NCc1cccnc1)C(=O)NCC(c1cccnc1)N1CCN(c2ccccc2F)CC1 (stereo not given) -17.6%
CCc1nc2ccc(C(=O)NCCc3ccc(OC)cc3OC)cc2nc1CC -18.9%
O=c1c(-c2ccc(O)cc2)coc2cc(O)ccc12 50.9%
CN(C)Cc1c(C(=O)NCCOc2ccc(C(=O)NO)cc2)oc2ccccc12 455%

Potency, active:
CCCN(c1ccccc1CC)S(=O)(=O)c1ccc2c(c1)CC(C)N2C(=O)C1CC1 (stereo not given) 13.5 µM
Cc1cc(C)c(NS(=O)(=O)c2ccc(-c3cnc(C4CC4)o3)cc2)c(C)c1 0.675 µM
C[n+]1cc2c3c(ccc2c2ccc4cc5c(cc4c21)OCO5)OCO3 5.86 µM
COc1ccc(-c2noc(N3CCC(C(=O)N4CCN(c5cccc(OC)c5)CC4)CC3)n2)cc1 1.35 µM
CCOc1ccc(C(=O)Nc2ccc(S(=O)(=O)N3CCCCC3c3cccnc3)cc2)cc1 (stereo not given) 21.3 µM
